Results on 40 compounds are retold here after PubChem BioAssay (NCATS).

Inconclusive results are not listed. Where a call stands in place of a potency, no number is given. Calls of active or inactive are those of the source. The call rests on the fitted dose curve; in most records, active means well fitted inhibition curve with a large enough effect; inconclusive means small, poorly fitted or top-dose-only effect, or effect the other way; inactive means no such curve, though single readings can be large or run the other way.
Potency means the concentration at half of the fitted maximal effect.

This test in a line: Quantitative high throughput screen for delayed death inhibitors of the malarial parasite plastid, 96 hour incubation (AID 488745). Further: nearly all actives have a fitted effect of over 70% in size. The conditions noted are these: Plasmodium falciparum growth; series mostly up to 28.7 µM. The source says:
NIH Molecular Libraries Probe Production Network [MLPCN]
NIH Chemical Genomics Center [NCGC]
Assay Provider: David Fidock and Eric Ekland, Columbia University
The goal of this screen is to discover new antimalarial compounds that act by inhibiting the development of the apicoplast in the malarial parasite Plasmodium falciparum. The biochemical processes that make this organelle essential for erythrocytic stage parasites are not well understood. However, antibiotics such as azithromycin and tetracycline, which target the apicoplast translational machinery, have a potent antimalarial effect.
We have developed a cell-based assay that measures parasite growth based on the expression of an integrated copy of a firefly luciferase reporter. To detect small molecules that cause this 'delayed death' phenotype, erythrocytes infected with the luciferase-expressing parasites were incubated with compounds for either one or two generations, corresponding to 48 and 96 hours, respectively. Compounds that inhibit parasite growth in the second generation, but not the first, should be enriched in antimalarials that target the apicoplast. Growth inhibition is detected by a decrease in luciferase activity
Four microliters of culture medium (RPMI 1640 with 0.5% w/v Albumax (GIBCO), 24 mM sodium bicarbonate and 10 ug/mL gentamycin) were dispensed by a Multi-drop Combi into white solid 1536-well plates (Grenier) and 23 nL compound was added by a pin tool. Four microliters of infected erythrocytes (2% hematocrit, 0.1% parasitemia final concentration) in culture medium were dispensed and the plates incubated for 96 hours at 37 C in 5% CO2. Two microliters of luciferase detection reagent was added and luminescence was detected by a ViewLux (PerkinElmer) reader
As to `NC(=O)CN1CC(O)CC1=O` (stereo not given), the Potency entry is “inactive”.
As for `CCCN(CCC)[C@@H]1CCc2ccc(O)cc2C1`, the Potency result is “inactive”.
Take `CNCCc1ccc(O)c(O)c1`: the Potency result was “inactive”.
`NCCc1c[nH]c2ccccc12`: the Potency entry is “inactive”.
Next, `COc1cc(C(O)CN)ccc1O` (stereo not given): “inactive”.
Consider `CC(C)Oc1cccnc1N(C)C1CCN(Cc2ccccc2)CC1`, for which the Potency entry was “inactive”.
In the case of `CC(=O)[C@H]1CCC2C3CC[C@H]4C[C@H](O)CC[C@]4(C)C3CC[C@@]21C` (stereo not given in full), the Potency result was “inactive”.
`C#CCOC(=O)C1=CCCN(C)C1`: the Potency result is “inactive”.
The value for `CCCN1CCC[C@H](c2cccc(O)c2)C1` was “inactive”; that for `O=C(O)CC[N+](=O)[O-]` was “inactive”.
For the compound `c1ccc(CCCN2CCN(CCOC(c3ccccc3)c3ccccc3)CC2)cc1`, the Potency was 2080 nM (active).
For `Cn1cnc(CCN)c1`, the Potency entry is “inactive”.
Next, `NC(CP(=O)(O)O)C(=O)O` (stereo not given): “inactive”; `O=C(O)[C@@H]1CCN1`: “inactive”.
`Oc1ccc2c3c1O[C@H]1c4[nH]c5c(c4C[C@@]4(O)[C@@H](C2)N(CC2CC2)CC[C@]314)C[C@@]1(O)[C@H]2Cc3ccc(O)c4c3[C@@]1(CCN2CC1CC1)[C@H]5O4`: the Potency was 2080 nM (active).
`NC(N)=NOCCC(N)C(=O)O` (stereo not given): the Potency entry is “inactive”.
Take `NC(CCP(=O)(O)O)C(=O)O` (stereo not given): the Potency result was “inactive”.
The value for `CC1=NN=C(c2ccc(N)cc2)c2cc3c(cc2C1)OCO3` was “inactive”.
Next, `C=CCN1CC[C@]23CCCCC2[C@H]1Cc1ccc(O)cc13` (stereo not given in full): “inactive”.
The value for `NC1CC1c1ccccc1` (stereo not given) was “inactive”; that for `O=C1CCCN1CC#CCN1CCCC1` was “inactive”.
As to `CCCN1CCO[C@@H]2c3cc(O)ccc3OC[C@H]21`, the Potency result is “inactive”.
The value for `C[N+]1(C)C2CCC1CC(OC(=O)C(CO)c1ccccc1)C2` (stereo not given) was “inactive”; that for `S=C(NC1CCCCC1)N1CCC(c2cnc[nH]2)CC1` was “inactive”.
Regarding `NC1CCc2cc(O)c(O)cc2C1` (stereo not given), the Potency result was “inactive”.
The value for `Cc1nccc2c1[nH]c1ccccc12` was “inactive”.
Consider `CC(Cc1ccc(O)cc1)NCC(O)c1cc(O)cc(O)c1` (stereo not given), for which the Potency result is “inactive”.
The value for `O=C(O)Cc1cnc[nH]1` was “inactive”; that for `CC[C@@]1(O)C(=O)OCc2c1cc1n(c2=O)Cc2cc3ccccc3nc2-1` was 1470 nM (active).
Next, `C[C@@H]1O[C@H](C[N+](C)(C)C)C[C@H]1O`: “inactive”.
Consider `CCCCc1ccc(C(=O)O)nc1`, for which the Potency result is “inactive”.
For `C[C@@H](N)Cc1cnc[nH]1`, the Potency result is “inactive”.
Consider `C[C@]12N[C@H](Cc3ccccc31)c1ccccc12`, for which the Potency entry is “inactive”.
Turning to `CC[C@@H]1C(=O)OC[C@@H]1Cc1cncn1C`, the Potency result is “inactive”.
For `CC(=O)NCCc1c[nH]c2ccccc12`, the Potency result was “inactive”.
Next, `CS(=N)(=O)CC[C@H](N)C(=O)O` (stereo not given in full): “inactive”.
As for `CCCN(CCC)C1CCc2ccc(O)cc2C1` (stereo not given), the Potency entry was “inactive”.
For `NCCc1c[nH]c2ccc(O)cc12`, the Potency result was “inactive”.
For `COc1ccc2c(c[n+](C)c3c4cc5c(cc4ccc23)OCO5)c1OC`, the Potency entry was “inactive”.
For the compound `Clc1cnc(Oc2ccc(Oc3ncc(Cl)cc3Cl)cc2)c(Cl)c1`, the Potency result was “inactive”.
